Results as given in the supplement of paper PMC11732987, “Enantioselective OTUD7B fragment discovery through chemoproteomics screening and high-throughput optimisation” (Communications Chemistry, 2025).

Columns and labels:
Assay in all cases: log2 ratio of Biotin-Ahx-Ub-VS probe labelling (fragment/DMSO); higher = less target engagement (more negative = stronger competition), active = hit call of the paper (q ≤ 0.05, log2 ratio ≤ -1)
Conditions in all cases: compound concentration: 200 uM; treatment time: 3 h
USP19 = molecular target: T1, USP19 (UniProt O94966)
T1 sequence (whole entry): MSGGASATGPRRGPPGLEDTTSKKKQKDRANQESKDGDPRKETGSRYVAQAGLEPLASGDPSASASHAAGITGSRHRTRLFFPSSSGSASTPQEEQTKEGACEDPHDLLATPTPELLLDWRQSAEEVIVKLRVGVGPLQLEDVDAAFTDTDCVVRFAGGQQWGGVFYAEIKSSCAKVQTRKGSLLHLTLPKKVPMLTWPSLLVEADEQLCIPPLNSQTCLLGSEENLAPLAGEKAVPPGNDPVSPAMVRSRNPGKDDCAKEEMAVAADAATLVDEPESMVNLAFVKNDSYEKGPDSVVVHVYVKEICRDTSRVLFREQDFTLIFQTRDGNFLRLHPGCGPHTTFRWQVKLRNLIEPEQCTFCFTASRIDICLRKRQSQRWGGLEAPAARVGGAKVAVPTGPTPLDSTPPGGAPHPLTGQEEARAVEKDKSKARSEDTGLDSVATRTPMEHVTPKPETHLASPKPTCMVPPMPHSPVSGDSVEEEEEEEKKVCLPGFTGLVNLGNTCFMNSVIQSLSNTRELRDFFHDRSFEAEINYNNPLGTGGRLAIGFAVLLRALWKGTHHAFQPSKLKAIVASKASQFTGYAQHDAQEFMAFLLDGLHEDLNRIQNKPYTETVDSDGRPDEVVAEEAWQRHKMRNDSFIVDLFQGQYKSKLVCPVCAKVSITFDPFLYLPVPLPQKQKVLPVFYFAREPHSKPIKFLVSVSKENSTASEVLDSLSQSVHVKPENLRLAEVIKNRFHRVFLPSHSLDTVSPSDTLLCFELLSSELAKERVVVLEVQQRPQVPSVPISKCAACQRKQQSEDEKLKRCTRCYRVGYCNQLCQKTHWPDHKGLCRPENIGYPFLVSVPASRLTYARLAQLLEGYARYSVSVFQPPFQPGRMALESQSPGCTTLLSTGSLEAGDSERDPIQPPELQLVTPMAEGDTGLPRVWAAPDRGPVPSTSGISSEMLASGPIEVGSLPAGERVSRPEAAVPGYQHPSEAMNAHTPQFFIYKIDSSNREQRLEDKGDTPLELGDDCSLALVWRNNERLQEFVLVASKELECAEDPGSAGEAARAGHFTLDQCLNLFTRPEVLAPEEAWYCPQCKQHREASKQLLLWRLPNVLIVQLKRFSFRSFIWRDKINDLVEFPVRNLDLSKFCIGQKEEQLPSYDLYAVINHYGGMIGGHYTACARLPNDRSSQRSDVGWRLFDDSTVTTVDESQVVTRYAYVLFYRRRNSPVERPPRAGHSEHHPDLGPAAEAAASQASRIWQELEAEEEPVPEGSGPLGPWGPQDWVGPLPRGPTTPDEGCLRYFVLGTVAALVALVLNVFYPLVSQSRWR
How it was run: (§1)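 Labelled DUBs from HEK293T lysate were NeutrAvidin-enriched, digested with LysC and trypsin, and run by diaPASEF LC-MS/MS. Before that, each 495 µg sample in Tris/CHAPS/IGEPAL buffer with protease inhibitors was treated in triplicate with fragment at 200 µM or vehicle for 3 h, then with Biotin-Ahx-Ub-VS at 0.5 µM final for 1 h. Values are average log2 ratios of fragment over vehicle by unpaired t-test, based on global-median-normalised Spectronaut label-free quantities from proteins with ≥2 unique peptides.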

USP22 = molecular target: T2, USP22 (UniProt Q9UPT9)
T2 sequence (whole entry): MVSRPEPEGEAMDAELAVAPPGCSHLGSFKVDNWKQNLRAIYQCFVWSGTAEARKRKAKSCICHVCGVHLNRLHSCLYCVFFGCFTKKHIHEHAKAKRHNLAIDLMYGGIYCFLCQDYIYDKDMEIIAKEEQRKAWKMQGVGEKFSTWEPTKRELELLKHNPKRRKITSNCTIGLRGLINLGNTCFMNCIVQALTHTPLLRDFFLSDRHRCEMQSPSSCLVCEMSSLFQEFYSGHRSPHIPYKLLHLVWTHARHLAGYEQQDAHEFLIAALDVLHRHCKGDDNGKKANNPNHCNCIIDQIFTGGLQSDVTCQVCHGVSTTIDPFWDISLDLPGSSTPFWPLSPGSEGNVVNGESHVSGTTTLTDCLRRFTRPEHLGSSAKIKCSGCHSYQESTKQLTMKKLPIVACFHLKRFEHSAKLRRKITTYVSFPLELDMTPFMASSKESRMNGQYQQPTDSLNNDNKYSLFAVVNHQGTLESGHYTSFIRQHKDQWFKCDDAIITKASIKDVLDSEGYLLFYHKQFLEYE
How it was run: as §1

USP24 = USP24 (UniProt Q9UPU5)
How it was run: as §1

USP25 = molecular target: T3, USP25 (UniProt Q9UHP3)
T3 sequence (whole entry): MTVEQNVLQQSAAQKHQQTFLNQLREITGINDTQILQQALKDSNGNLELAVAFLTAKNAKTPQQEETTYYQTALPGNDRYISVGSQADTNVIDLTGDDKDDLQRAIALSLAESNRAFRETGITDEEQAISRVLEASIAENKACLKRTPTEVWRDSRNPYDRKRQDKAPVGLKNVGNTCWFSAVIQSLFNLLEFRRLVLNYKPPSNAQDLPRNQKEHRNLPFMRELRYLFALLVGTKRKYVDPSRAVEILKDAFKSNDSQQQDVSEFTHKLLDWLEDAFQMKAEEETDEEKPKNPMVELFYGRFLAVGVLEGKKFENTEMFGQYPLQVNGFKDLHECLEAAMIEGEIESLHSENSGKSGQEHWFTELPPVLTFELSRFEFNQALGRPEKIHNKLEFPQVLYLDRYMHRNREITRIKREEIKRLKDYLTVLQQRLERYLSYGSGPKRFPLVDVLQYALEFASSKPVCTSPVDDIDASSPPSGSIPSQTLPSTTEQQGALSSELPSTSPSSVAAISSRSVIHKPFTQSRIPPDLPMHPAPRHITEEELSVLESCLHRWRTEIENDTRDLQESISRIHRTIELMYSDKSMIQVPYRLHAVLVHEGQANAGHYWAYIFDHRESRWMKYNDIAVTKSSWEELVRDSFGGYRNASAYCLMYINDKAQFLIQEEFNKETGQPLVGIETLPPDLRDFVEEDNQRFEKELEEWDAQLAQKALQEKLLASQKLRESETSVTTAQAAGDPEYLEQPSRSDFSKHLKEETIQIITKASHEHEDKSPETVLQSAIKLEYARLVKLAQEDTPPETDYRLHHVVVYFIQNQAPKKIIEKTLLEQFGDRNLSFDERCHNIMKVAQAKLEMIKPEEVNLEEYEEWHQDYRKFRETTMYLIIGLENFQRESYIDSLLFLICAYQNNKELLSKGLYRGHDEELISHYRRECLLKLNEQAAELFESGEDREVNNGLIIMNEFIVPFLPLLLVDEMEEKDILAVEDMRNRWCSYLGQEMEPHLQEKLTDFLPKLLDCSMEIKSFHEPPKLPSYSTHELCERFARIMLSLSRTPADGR
How it was run: as §1

USP28 = molecular target: T4, USP28 (UniProt Q96RU2)
T4 sequence (whole entry): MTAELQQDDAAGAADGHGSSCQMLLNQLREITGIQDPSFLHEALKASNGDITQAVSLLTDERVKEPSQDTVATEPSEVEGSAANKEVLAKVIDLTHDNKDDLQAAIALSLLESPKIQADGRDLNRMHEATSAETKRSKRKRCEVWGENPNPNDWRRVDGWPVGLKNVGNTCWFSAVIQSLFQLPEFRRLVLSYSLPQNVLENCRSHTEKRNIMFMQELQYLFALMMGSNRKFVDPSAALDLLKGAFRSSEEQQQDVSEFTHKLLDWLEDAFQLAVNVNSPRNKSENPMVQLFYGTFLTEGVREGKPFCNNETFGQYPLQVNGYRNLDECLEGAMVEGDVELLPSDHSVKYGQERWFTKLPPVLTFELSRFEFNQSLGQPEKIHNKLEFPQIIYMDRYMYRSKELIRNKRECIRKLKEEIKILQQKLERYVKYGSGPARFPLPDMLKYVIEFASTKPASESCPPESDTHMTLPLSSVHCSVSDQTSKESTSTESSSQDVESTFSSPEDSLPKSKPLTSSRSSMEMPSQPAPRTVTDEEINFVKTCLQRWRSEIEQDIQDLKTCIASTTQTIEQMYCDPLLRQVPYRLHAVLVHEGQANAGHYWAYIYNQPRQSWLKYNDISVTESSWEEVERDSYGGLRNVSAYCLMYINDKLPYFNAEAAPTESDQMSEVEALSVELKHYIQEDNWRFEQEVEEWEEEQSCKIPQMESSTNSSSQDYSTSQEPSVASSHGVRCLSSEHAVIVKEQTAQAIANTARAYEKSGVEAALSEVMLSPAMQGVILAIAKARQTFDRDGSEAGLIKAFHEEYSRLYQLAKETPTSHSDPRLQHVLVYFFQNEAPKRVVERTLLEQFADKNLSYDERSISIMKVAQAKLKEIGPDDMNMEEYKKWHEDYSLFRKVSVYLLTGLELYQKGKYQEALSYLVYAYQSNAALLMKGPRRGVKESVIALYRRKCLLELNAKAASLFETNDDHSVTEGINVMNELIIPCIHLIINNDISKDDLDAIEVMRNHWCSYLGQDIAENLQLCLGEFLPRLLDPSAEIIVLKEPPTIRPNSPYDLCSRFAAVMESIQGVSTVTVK
How it was run: as §1

Measured: log2 ratio of Biotin-Ahx-Ub-VS probe labelling

Sequence of USP24 (Q9UPU5 whole entry): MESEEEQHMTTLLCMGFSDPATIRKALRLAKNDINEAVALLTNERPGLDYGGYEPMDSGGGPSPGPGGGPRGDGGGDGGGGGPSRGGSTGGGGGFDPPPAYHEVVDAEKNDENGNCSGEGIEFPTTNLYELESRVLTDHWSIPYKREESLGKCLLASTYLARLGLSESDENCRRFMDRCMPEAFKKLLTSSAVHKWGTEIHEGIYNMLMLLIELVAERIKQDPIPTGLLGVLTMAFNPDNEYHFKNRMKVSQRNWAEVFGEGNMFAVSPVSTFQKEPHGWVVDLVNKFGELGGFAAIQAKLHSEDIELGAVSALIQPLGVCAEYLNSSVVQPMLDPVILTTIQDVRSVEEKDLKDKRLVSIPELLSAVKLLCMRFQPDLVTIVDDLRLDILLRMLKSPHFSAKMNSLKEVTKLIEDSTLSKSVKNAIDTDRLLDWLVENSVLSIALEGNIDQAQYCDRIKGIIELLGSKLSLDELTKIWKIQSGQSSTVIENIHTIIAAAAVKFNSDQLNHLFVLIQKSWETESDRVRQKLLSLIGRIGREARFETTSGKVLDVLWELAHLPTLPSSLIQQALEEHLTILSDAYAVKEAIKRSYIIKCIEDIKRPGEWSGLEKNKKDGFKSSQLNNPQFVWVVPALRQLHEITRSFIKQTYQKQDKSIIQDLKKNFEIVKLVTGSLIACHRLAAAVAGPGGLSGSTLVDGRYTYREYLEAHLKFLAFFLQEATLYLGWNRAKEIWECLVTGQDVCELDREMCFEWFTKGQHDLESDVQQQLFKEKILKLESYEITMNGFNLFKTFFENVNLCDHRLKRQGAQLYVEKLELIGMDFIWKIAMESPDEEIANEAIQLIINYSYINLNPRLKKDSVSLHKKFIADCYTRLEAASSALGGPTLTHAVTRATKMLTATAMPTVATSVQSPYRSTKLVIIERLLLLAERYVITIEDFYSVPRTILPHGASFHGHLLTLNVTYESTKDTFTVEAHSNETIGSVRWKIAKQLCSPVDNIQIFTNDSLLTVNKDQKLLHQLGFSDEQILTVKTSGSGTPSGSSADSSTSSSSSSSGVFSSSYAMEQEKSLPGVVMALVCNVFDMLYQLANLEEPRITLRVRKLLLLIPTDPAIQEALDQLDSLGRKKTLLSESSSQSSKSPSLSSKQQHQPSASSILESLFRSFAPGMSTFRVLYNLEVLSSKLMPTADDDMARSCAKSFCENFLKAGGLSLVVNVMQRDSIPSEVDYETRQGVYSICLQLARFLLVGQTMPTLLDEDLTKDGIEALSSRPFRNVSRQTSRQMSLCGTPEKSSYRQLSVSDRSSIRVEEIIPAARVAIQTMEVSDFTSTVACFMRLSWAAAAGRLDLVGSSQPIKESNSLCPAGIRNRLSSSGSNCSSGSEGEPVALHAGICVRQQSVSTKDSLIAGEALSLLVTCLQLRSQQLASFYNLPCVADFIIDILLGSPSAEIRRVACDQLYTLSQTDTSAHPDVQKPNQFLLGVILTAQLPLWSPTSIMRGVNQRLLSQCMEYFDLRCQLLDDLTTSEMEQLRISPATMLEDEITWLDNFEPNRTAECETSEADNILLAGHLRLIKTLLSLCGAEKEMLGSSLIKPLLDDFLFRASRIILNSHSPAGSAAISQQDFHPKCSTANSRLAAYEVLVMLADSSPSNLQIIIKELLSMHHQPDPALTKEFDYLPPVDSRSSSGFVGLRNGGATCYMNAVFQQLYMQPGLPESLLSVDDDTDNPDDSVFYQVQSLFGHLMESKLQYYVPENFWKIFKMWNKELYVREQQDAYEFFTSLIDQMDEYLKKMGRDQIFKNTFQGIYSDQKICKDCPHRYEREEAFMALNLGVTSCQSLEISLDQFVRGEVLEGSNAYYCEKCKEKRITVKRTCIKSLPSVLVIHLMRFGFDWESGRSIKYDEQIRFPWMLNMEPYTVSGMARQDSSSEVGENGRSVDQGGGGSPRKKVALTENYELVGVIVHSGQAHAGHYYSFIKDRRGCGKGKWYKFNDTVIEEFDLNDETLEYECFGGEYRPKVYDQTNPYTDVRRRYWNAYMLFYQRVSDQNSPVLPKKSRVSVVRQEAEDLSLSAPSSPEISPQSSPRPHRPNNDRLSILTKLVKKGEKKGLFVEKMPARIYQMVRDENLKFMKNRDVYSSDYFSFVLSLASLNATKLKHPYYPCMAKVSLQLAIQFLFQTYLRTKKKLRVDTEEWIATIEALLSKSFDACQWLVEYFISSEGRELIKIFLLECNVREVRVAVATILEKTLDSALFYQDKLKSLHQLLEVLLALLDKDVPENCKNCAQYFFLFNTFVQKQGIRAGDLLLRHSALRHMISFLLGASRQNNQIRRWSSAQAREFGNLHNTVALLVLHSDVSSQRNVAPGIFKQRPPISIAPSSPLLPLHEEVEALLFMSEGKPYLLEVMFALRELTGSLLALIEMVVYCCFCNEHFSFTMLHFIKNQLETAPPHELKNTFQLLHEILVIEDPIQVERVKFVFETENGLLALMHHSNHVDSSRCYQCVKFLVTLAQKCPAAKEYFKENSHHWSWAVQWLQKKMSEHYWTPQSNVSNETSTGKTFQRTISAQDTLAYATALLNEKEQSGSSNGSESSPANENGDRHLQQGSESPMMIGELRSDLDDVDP

CS(=O)(=O)N1CCCN(C(=O)CCl)CC1
inactive: USP19 -0.0881 | USP22 0.0754 | USP24 -0.0413 | USP25 -0.243 | USP28 -0.549
